Compound activity: PubChem, Broad Institute
STK33 kin inh: inhibitors of human STK33 kinase | Q9BYT3 | ADP-Glo luminescence, MBP substrate | inhibition, % at 12.5 µM | 0.44% of 27,000 active; in the data active = inhibition above about 20%
Target sequence (Q9BYT3 whole entry, looked up): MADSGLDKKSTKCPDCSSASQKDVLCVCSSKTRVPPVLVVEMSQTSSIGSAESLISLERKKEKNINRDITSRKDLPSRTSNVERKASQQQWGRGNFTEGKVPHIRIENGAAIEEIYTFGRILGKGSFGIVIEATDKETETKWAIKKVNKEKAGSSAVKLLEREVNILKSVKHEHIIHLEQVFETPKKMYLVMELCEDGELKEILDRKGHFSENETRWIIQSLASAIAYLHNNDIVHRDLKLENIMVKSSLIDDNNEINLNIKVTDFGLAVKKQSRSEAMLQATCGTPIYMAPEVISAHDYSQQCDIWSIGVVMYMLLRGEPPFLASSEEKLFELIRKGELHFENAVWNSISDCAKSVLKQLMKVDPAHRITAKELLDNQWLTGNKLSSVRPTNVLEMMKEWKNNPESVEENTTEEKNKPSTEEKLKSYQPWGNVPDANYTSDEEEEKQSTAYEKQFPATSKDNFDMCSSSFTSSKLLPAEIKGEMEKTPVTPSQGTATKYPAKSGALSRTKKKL
NOMO-1 viab: STK33 inhibitor candidate reducing NOMO-1 cell viability | NOMO-1 AML viability, CellTiter-Glo luminescence, 72 h | inhibition, % (test concentration not listed) | 7.5% of 37,000 active | AID 2330; in the data active = inhibition above about 80%
PD-1 reverse act: activators reversing PD-1 mediated T-cell inhibition. 29,000 tested, under 10 active. activation, % (test concentration not listed). primary human CD4 T cells, PD-L1 beads, CellTiter-Glo 96 h; call rule not given here;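 note: 0% = median vehicle wells and 100% = positive control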
An asterisk follows results filed as active; ? = inconclusive; . = no result given; ! = a repeat was not active. The sample as a whole holds a higher share of hits than the screen did.

SMILES	STK33 kin inh	NOMO-1 viab	PD-1 reverse act
Cc1ccc(S(=O)(=O)Nc2ccc3c(c2)CC(=O)N([C@H](C)CO)C[C@@H](C)[C@@H](CN(C)Cc2ccc(C(F)(F)F)cc2)O3)cc1	-0.2	114.5*	-1.9
O=C(/C=C/c1ccc(O)cc1)NCCc1ccc(O)cc1	2.7	36.1	1.1
COc1cccc(S(=O)(=O)NCc2ccc(C(=O)Nc3ccc(Cl)cc3)cc2)c1	2.2	16.7	-0.9
C[C@@H]1CCCCO[C@@H](CN(C)Cc2ccc(Cl)c(Cl)c2)[C@@H](C)CN([C@H](C)CO)C(=O)c2cc(NC(=O)C3CCCCC3)ccc2O1	4.2	114.2*	-2.4
CC(C)(C)NS(=O)(=O)c1ccc(OCC(=O)N2CCOCC2)cc1	-2.8	25.9	1.8
C[C@@H]1CN([C@H](C)CO)C(=O)Cc2cc(NC(=O)Cc3cn(C)c4ccccc34)ccc2O[C@@H]1CN(C)Cc1ccc(C(=O)O)cc1	-4.9	-0.2	-0.3
N#Cc1c(-c2ccc(Cl)cc2)csc1S(=O)C1CCCCC1 (stereo not given)	2.0	24.2	-7.3
COC(=O)c1cc(C(=O)NCc2ccccc2OC)cc([N+](=O)[O-])c1	4.7	32.1	-1.7
Cc1ccc(S(=O)(=O)Nc2cccc3c2O[C@@H](CN(C)C(=O)Nc2ccc(C(F)(F)F)cc2)[C@@H](C)CN([C@H](C)CO)C3=O)cc1	.	34.1	.
C[C@@H]1CN([C@H](C)CO)C(=O)Cc2cc(NC(=O)CCCCCC(=O)Nc3ccccc3N)ccc2O[C@H]1CN(C)Cc1ccc(Oc2ccccc2)cc1	.	124.6*	1.7
C[C@H](CO)N1C[C@H](C)[C@H](CN(C)Cc2ccc(C(F)(F)F)cc2)Oc2ccc(NS(=O)(=O)c3ccccc3)cc2CC1=O	-0.1	1.3	1.2
COCCC(=O)C1=CSC2=C(C(=O)CC(C)(C)C2)C1c1ccncc1 (stereo not given)	.	45.6	-2.2
CCn1c(SCC(=O)Nc2sc3c(c2C#N)CCC(C(C)(C)C)C3)nnc1-c1cccc(C)c1 (stereo not given)	2.5	20.4	1.2
Cc1ccc2oc(C(=O)Nc3sc4c(c3C(=O)NC3CCS(=O)(=O)C3)CCC4)c(C)c2c1 (stereo not given)	4.5	105.8*	-10.9
C[C@@H]1CN([C@@H](C)CO)C(=O)c2cccc(NC(=O)Nc3ccc(C(F)(F)F)cc3)c2O[C@@H]1CN(C)S(=O)(=O)c1ccc(Cl)cc1	.	122.4*	-11.1
O=C(CSc1nc2ccccc2c(=O)n1-c1ccc(Cl)cc1)Nc1cccc(Cl)c1	-2.2	33.6	-0.5
C[C@@H]1CN([C@H](C)CO)C(=O)Cc2cc(NC(=O)CCCCCC(=O)Nc3ccccc3N)ccc2O[C@@H]1CN(C)C	.	48.4	1.5
C[C@H](CO)N1C[C@H](C)[C@H](CN(C)Cc2ccc3c(c2)OCO3)Oc2ccc(NC(=O)Nc3ccc(C(F)(F)F)cc3)cc2CC1=O	3.9	124.0*	-2.7
O=C(Nc1ccc2c(c1)OCCO2)C1CCCN(S(=O)(=O)c2ccc(F)cc2)C1 (stereo not given)	1.3	-0.8	-1.5
C[C@@H]1C[C@@H]2O[C@H]2/C=C/C=C\C(=O)Cc2c(Cl)c(O)cc(O)c2C(=O)O1	-2.6	118.3*	-7.2
COc1ccc(-n2c(SCC(=O)Nc3ccc(C)c(Cl)c3)nnc2-c2ccncc2)cc1	-3.8	28.0	-8.1
Cc1ccc(S(=O)(=O)N(C)C[C@H]2Oc3ccc(NC(=O)Nc4ccc(F)cc4)cc3CC(=O)N([C@@H](C)CO)C[C@H]2C)cc1	-3.4	43.5	-2.1
Cc1cccc(NC(=O)Cn2cnc3sc(-c4ccccc4)cc3c2=O)c1	4.3	12.9	1.5
C[C@@H]1CN([C@H](C)CO)C(=O)Cc2cc(NC(=O)Cc3cn(C)c4ccccc34)ccc2O[C@@H]1CN(C)Cc1ccc(C(=O)Nc2ccccc2N)cc1	.	76.5	-1.7
COc1ccc(NC(=O)Cc2c(OC)ccc3cc(Br)ccc23)c(OC)c1	2.1	45.6	-1.9
SMILES	STK33 kin inh	NOMO-1 viab	PD-1 reverse act
CCC1(C)Cc2c(sc3nc(SC)nc(SCC(=O)Nc4cccc(Cl)c4)c23)CO1 (stereo not given)	6.1	27.3	-2.1
CC(C)S(=O)(=O)NC[C@@H]1CCCN(Cc2cccc(OCCO)c2)C1	-4.8	.	.
Cc1sc(NC(=O)COc2ccc3c(C)cc(=O)oc3c2)c(C#N)c1C	0.8	11.3	.
Cc1ccc(C2CC(=O)c3cnc(NCCN4CCOCC4)nc3C2)cc1 (stereo not given)	-2.8	20.9	.
OC(COCc1ccccc1)Cn1c2ccccc2c2ccccc21 (stereo not given)	.	88.7*	-2.5
CC(Oc1ccc(C(C)(C)C)cc1)C(=O)Nc1ncn[nH]1 (stereo not given)	1.6	5.5	0.5
C[C@H]1CN([C@@H](C)CO)C(=O)c2cccc(NC(=O)Nc3ccc(C(F)(F)F)cc3)c2O[C@H]1CN(C)Cc1ccccc1	.	40.9	.
C[C@H]1CN([C@@H](C)CO)C(=O)Cc2cc(NC(=O)NC3CCCCC3)ccc2O[C@@H]1CN(C)Cc1ccc(Cl)c(Cl)c1	4.4	105.4*	-0.2
C[C@H](CO)N1C[C@H](C)[C@H](CN(C)Cc2ccccc2)Oc2ccc(NS(=O)(=O)c3ccccc3)cc2C1=O	.	-10.7	-0.4
CC1=COC=C(C=NCc2ccccc2)N1c1ccccc1	.	17.5	-0.2
C[C@H]1CN([C@@H](C)CO)C(=O)Cc2cc(NC(=O)Nc3ccc(C(F)(F)F)cc3)ccc2O[C@H]1CN(C)S(C)(=O)=O	0.9	89.7*	.
Cc1ccc(S(=O)(=O)N(C)C[C@@H]2Oc3ccc(NC(=O)C4CC4)cc3CC(=O)N([C@H](C)CO)C[C@H]2C)cc1	-2.2	11.1	0.1
COC(=O)c1ccc(C)c(NC(=O)CN(c2ccc(F)cc2)S(C)(=O)=O)c1	-3.6	98.3*	0.4
COc1ccc(CN(C)C[C@H]2Oc3c(NC(=O)Nc4ccc(F)cc4)cccc3C(=O)N([C@@H](C)CO)C[C@H]2C)cc1	.	29.4	2.2
Cc1csc2sc(-c3ccnc(SCc4ccccc4)n3)c(C)c12	1.5	-2.5	1.0
C[C@@H]1CN([C@H](C)CO)C(=O)Cc2cc(NC(=O)CCCCCC(=O)Nc3ccccc3N)ccc2O[C@H]1CN(C)C	.	13.1	-1.1
CSC1=N/C(=C\c2ccc(Cl)cc2)C(=O)N1CCOc1ccc(Cl)cc1	1.4	9.1	2.9
CC(C(=O)Nc1cccnc1)N(c1ccc(Cl)cc1)S(C)(=O)=O (stereo not given)	?	-12.1	0.7
Cc1noc(C)c1S(=O)(=O)Nc1ccc2c(c1)CC(=O)N([C@H](C)CO)C[C@@H](C)[C@H](CN(C)Cc1ccc(Cl)c(Cl)c1)O2	3.4	97.5*	-1.9
Cc1ccc(Cl)cc1NC(=O)CCCN1C(=O)c2ccccc2C1=O	-0.5	-6.1	-3.3
O=C(NCc1ccco1)c1cncc(Br)c1	3.6	3.8	-0.2
CCOC(=O)c1ccc(-n2c(C)cc(C=C3C(=O)NC(=S)NC3=O)c2C)cc1	2.9	121.0*	-1.6
C=C1C2CC[C@@]3(C)[C@H](c4ccoc4)OC(=O)C[C@]13O[C@H]1CC(=O)C(C)(C)[C@H](C(O)C(=O)OC)[C@@]21C (stereo not given in full)	2.8	28.6	.
C[C@@H]1CN([C@@H](C)CO)C(=O)c2cc(NS(=O)(=O)c3ccccc3)ccc2O[C@@H]1CN(C)Cc1ccc(-c2ccccc2)cc1	.	115.0*	.
CS(=O)(=O)N(CC(=O)NC1CCCCC1)c1ccc(F)cc1	-2.0	32.5	0.0
SMILES	STK33 kin inh	NOMO-1 viab	PD-1 reverse act
C[C@H](CO)N1C[C@H](C)[C@H](CN(C)C(=O)Nc2ccccc2)Oc2ccc(NC(=O)Nc3ccc(C(F)(F)F)cc3)cc2CC1=O	.	92.1*	.
C[C@H](CO)N1C[C@H](C)[C@H](CN(C)Cc2ccc(-c3ccccc3)cc2)Oc2ccc(NC(=O)CCCCCC(=O)Nc3ccccc3N)cc2C1=O	.	65.0	0.3
C[C@H](CO)N1C[C@H](C)[C@H](CN(C)Cc2ccc(Oc3ccccc3)cc2)Oc2ccc(NC(=O)C3CCCCC3)cc2CC1=O	5.8	47.7	-2.5
C[C@H](CO)N1C[C@H](C)[C@H](CN(C)Cc2ccc3c(c2)OCO3)Oc2ccc(NC(=O)NC3CCCCC3)cc2C1=O	-0.9	93.6*	1.1
CCOC(=O)CS(=O)(=O)c1nc(-c2ccc(F)cc2)cc(C(F)(F)F)n1	8.2	134.7*	-15.9
C[C@@H]1CN([C@H](C)CO)C(=O)Cc2cc(NC(=O)Nc3cccc4ccccc34)ccc2O[C@@H]1CN(C)Cc1ccc(Cl)c(Cl)c1	1.3	115.1*	-0.7
